High-throughput results: PubChem, several laboratories
Bead autofluor = counter-screen for toxin protease inhibitors: compound fluorescence; 360,000 compounds, 3.1% hits; fluorescence intensity (test concentration not listed); compound autofluorescence counterscreen, microsphere flow cytometry; active compounds read high; in the data active = fluorescence intensity above about 16000; inconclusive = no clear call, values can overlap the other calls
BoNT-F LC inh = BoNT/F light chain protease inhibitors, primary screen, biochemical, flow cytometry, MLPCN library | Botulinum neurotoxin type F light chain protease (Clostridium botulinum) | Multiplex microsphere protease cleavage assay | inhibition, % at 10 µM | 360,000 compounds, 0.22% hits | AID 588497, 2011; in the data active = inhibition above about 35%, passing the limit was not always enough; inconclusive = no clear call, values can overlap the other calls
PfHsp40 yeast = rescue of yeast from PfHsp40 toxicity, primary screen, S. cerevisiae, ATP luminescence; 340,000 compounds, 0.68% hits; AID 504582, 2011; S. cerevisiae expressing PfHsp40, growth rescue; growth rescue, % at 12.5 µM; in the data active = growth rescue above about 28%, passing the limit was not always enough; inconclusive = no clear call, values can overlap the other calls;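 also: yeast W303a lacking pdr1 and pdr3 grown in galactose medium; growth measured after three days at 30 °C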
Anthrax LF inh2 = Bacillus anthracis LF protease inhibitors, primary screen, biochemical, multiplex microsphere, MLPCN library; Lethal factor (Bacillus anthracis), P15917; multiplex microsphere protease cleavage assay; inhibition, % at 10 µM; 360,000 compounds, 0.12% hits; AID 588501, 2011
BoNT A protease = BoNT/A light chain protease inhibitors, primary screen, biochemical, flow cytometry, MLPCN library; Botulinum neurotoxin type A light chain protease (Clostridium botulinum A str. ATCC 3502); multiplex microsphere protease substrate cleavage; inhibition, % at 10 µM; 360,000 compounds, 0.17% hits; AID 588499, 2011
MazF activator = activators of E. coli MazEF toxin-antitoxin RNase, primary screen, biochemical, fluorescence, uHTS | AID 504720, 2011 | Endoribonuclease toxin MazF (Escherichia coli (strain K12)), P0AE70 | activation, % at 20 µM | 350,000 compounds, 0.32% hits | FAM/BHQ RNA-DNA oligo cleavage fluorescence, 5 h; in the data active = activation above about 50%
Of the large screens only hits and unclear results are named; the others gave an inactive call; ! = not confirmed by another sample. Compounds with a hit are over-represented: about 4.3% of the library has one in this group of screens. Rule as the data show it, unless noted: active = inhibition above about 30%; inconclusive = no clear call, values can overlap the other calls; inactive = below that.

CCc1noc(C)c1C(=O)Nc1cc(Cl)ccc1N1CCCC1	none
C=CCOn1c(=O)c(-c2ccc(Cl)cc2)[n+]([O-])c2ccccc21	none
COc1ccc(C(=O)Nc2nnc([C@@H]3C[C@H](O)[C@@H](CO)O3)s2)cc1	none (no result: PfHsp40 yeast, MazF activator)
COc1ccc(CN(CCCN2CCOCC2)C(=O)Nc2ccccc2)cc1OC	Bead autofluor 22584, BoNT A protease inconclusive
O=C(Nc1ccnn1C1CCN(C/C=C/c2ccccc2)CC1)c1ccccc1Cl	Bead autofluor 56855
O=C(CCl)NN=C(c1ccccc1)c1ccccc1	MazF activator 59
CC(C)Cn1c(=O)c(C(=O)Nc2ccccc2S(N)(=O)=O)c(O)c2ccccc21	none
Cc1csc(Sc2nc3c(c(=O)[nH]c(=O)n3C)n2Cc2ccccc2Cl)n1	none
CCn1c(NC(=O)c2ccc(COc3ccc(C)cc3[N+](=O)[O-])o2)nc2ccccc21	Bead autofluor 22323
C/C(=N\NC(=O)c1ccc(O)cc1)c1cccc(NC(=O)c2ccc(Cl)cc2)c1	PfHsp40 yeast 44
CCCC(=O)Nc1c2c(nn1-c1ccc(OC)cc1)CS(=O)(=O)C2	Bead autofluor 19921
OC[C@@H]1CN(Cc2ccc(F)cc2)C[C@H](n2cnc3c(NCc4ccncc4)ncnc32)O1	none (no result: PfHsp40 yeast, MazF activator)
COc1ccc2cc(C(c3nnnn3Cc3ccc(F)cc3)N3CCCCCC3)c(=O)[nH]c2c1 (stereo not drawn)	none
Cc1cc(=O)oc2cc(OCC(=O)N3CC[C@@]4(O)CCCC[C@H]4C3)ccc12	none
CC(C)C1Oc2ccccc2N(CC(=O)NCCCN2C(C)CCCC2C)C1=O (stereo not drawn)	Bead autofluor 23299
Cc1cccc(-n2nc3c(c2NC(=O)c2ccco2)CS(=O)C3)c1C (stereo not drawn)	none
O=c1[nH]c(=S)n(Cc2ccc(F)cc2)c(O)c1C=NCc1cccnc1	Bead autofluor 16199
O=Cc1cccn1Cc1ccc(Cl)cc1Cl	Bead autofluor 23592
Cc1csc(N/N=C/c2ccc(O)c([N+](=O)[O-])c2)n1	Bead autofluor 22477
CCOc1ccc(NC(=O)CN2CCN(CC(=O)Nc3ccc(Cl)c(C(F)(F)F)c3)CC2)cc1	Bead autofluor 26476
CC(Sc1nc(-c2ccccc2)cc(=O)[nH]1)C(=O)O (stereo not drawn)	Bead autofluor 24389
S=c1[nH]nc(COc2ccc(Cl)cc2Cl)n1-c1ccccc1	none (no result: Bead autofluor, BoNT-F LC inh, Anthrax LF inh2, BoNT A protease)
O=C(c1ccco1)N(Cc1ccco1)Cc1cc2ccccc2[nH]c1=O	none
O=C(Nc1cccnc1)c1c(F)cccc1F	Bead autofluor 16636, BoNT A protease inconclusive
N#CSCC(=O)c1cccc2ccccc12	PfHsp40 yeast 146
Cc1cc(C)nc(NS(=O)(=O)c2ccc(N)cc2)n1	none
N#CC(c1ccc(Cl)cc1)c1nc2ccccc2nc1C(F)(F)F (stereo not drawn)	PfHsp40 yeast 53
CCn1c(SCC(=O)N/N=C/C=C\c2ccccc2[N+](=O)[O-])nnc1-c1ccccc1	Bead autofluor 16357
CC(C)(C)n1nnnc1C(c1ccccc1)N1CCN(c2ncc(C(F)(F)F)cc2Cl)CC1 (stereo not drawn)	none (no result: PfHsp40 yeast, MazF activator)
S=c1nc(-c2ccccc2)c(-c2ccccc2)n[nH]1	none
O=C(NCc1ccccc1)C(c1ccccc1)N(C(=O)c1csnn1)C1CC1 (stereo not drawn)	none
CCCNC(=O)CS(=O)(=O)Cc1nc(-c2cccc(OC)c2)oc1C	none
C[C@@H](CN1CCC[C@H]1CN1C(N)=NC[C@@H]1Cc1ccccc1)N1C[C@@H](Cc2ccccc2)N(CCc2ccc(Cl)c(Cl)c2)C1=N	none
CC(=O)Nc1ccc(C(=O)CSc2nnc(-c3ccccc3F)n2CCc2ccccc2)cc1	none (no result: Bead autofluor, BoNT-F LC inh, Anthrax LF inh2, BoNT A protease)
